A number with no mark means an inactive call. Inconclusive results are not listed. Active and inactive are the calls of the source. Unless noted, calls follow the shape of the dose curve; as a rule, active = well fitted curve in either direction with a large enough effect (not every such curve was filed as active); inconclusive = small, poorly fitted or top-dose-only effect, or another doubt; inactive = flat fitted curve, though single readings scatter.
Tests used:
[1] = target: Lysosomal acid glucosylceramidase (Homo sapiens) (UniProt P04062); test: Glucocerebrosidase-p2 (AID 348; in the data active = potency below about 10 µM; also: potency is read from the fitted curve at half-maximal effect); settings: purified GBA, blue fluorogenic substrate, 40 min
Procedure, shortened: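 Normal human glucocerebrosidase (0.2 nM) with blue fluorogenic substrate (80 uM final) in citrate/phosphate pH 5.9 with 10mM sodium taurocholate, 0.01% tween-20; 40 min RT, NaOH/glycine stop; fluorescence Ex 365/Em 440; AC50 from a titration from 0.6 nM upwards.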

[2] = AP1 Signaling Pathway (AID 357); settings: ME-180 AP-1-bla reporter, EGF-induced, beta-lactamase ratio, 5 h; at 7.69 µM (top of the series) unless noted;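 also: ME-180 reporter cells stimulated with EGF at its EC50 level; % is scaled to controls: 0 for no effect and ±100 for the full control effect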
Procedure, shortened: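 Beta-lactamase reporter under AP-1 response element, ME-180 background. Stimulus: EC50 EGF. Compound exposure 5 h, 37 °C. Detection: CCF4, 2.5 h RT, 460/530 nm. Values: AC50 from titration.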

[3] = target: Cytochrome P450 1A2 (Homo sapiens) (UniProt P05177); test: p450-cyp1a2 (AID 410; calls by dose curve; also: potency is read from the fitted curve at half-maximal effect;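 as to activity change, negative = inhibition: -100% = full effect of reference inhibitor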); settings: recombinant CYP1A2, luciferin-ME demethylation, luminescence; series mostly up to 57 µM
Procedure, shortened: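 Luminescent demethylation readout: Luciferin-ME (100uM, equal to Km) turned over by 20nM CYP1A2 for 60 min at room temperature after NADPH regeneration addition, following 10 min compound preincubation. Normalization used 57 uM furafylline as full inhibition.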

[4] = NFAT Signaling Pathway (AID 444); settings: Jurkat NFAT-bla M1, carbachol, beta-lactamase ratio, 5 h; at 7.69 µM (top of the series) unless noted;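 also: carbachol stimulus at about its EC50 of 1 µM final; % is scaled to controls: 0 for no effect and ±100 for the full control effect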
Procedure, shortened: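 Read-out: CCF4 FRET ratio (460 nm/530 nm) after 1 h RT dye loading, used for %activity and AC50 from titration series. Cells: Jurkat NFAT-β-lactamase/M1 line, treated with compound plus 1 uM carbachol for 5 h, 37 °C.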

[5] = Stat Signaling Pathway (AID 446); settings: ME-180 SIE beta-lactamase reporter, IL-6 stimulated, 5 h; at 7.69 µM (top of the series) unless noted;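 also: ME-180 cervical cancer cells given 40 pM IL-6 alongside compound; SIE-controlled beta-lactamase reporter measured as 460/530 nm FRET emission ratio; % is scaled to controls: 0 for no effect and ±100 for the full control effect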
Procedure, shortened: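 Emission at 460 and 530 nm (excitation 405 nm) reports SIE-controlled beta-lactamase in ME-180 cells. Cells received compound with 40 pM IL-6 for 5 hrs at 37 C; data scaled between 300 pM IL-6 and 125 nM JAK-inhibitor controls.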

[6] = target: Glucocorticoid receptor (Homo sapiens) (UniProt P04150); test: GR-GFP Redistribution (AID 450;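 active = compounds whose dose series gives a full or clear partial fitted curve of increased nuclear translocation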; also: potency is read from the fitted curve at half-maximal effect); settings: U2OS GR-GFP nuclear translocation, laser cytometry, 2 h
[7] = target: Glucocorticoid receptor (Homo sapiens) (UniProt P04150); test: GR-EFC Redistribution (AID 451; calls by dose curve; also: potency is read from the fitted curve at half-maximal effect); settings: CHO-K1 GR-EFC translocation, beta-gal luminescence, 2 h
Procedure, shortened: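 Translocation of GR-ED fusion to nuclear EA restores b-gal, read by luminescence after 1 h room-temperature detection. Engineered CHO-K1 biosensor cells, 1,000/well, exposed 2 h at 37 C to titrations up to 46 uM final.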

[8] = target: Mitogen-activated protein kinase 10 (Mus musculus) (UniProt Q61831); test: JNK3 AlphaScreen Assay (AID 530); settings: JNK3 lysate, c-Jun phosphorylation; series mostly up to 57.1 µM;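 also: kinase came from lysate of stimulated human HepG2 cells; signal reports phosphorylation of biotinylated GST-cJun 1-79 at Ser73 with 10 µM ATP; % is scaled to controls: 0 for no effect and ±100 for the full control effect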
Procedure, shortened: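 qHTS titrations with 15 min compound pre-incubation before adding ATP (10 uM final). Read-out: AlphaScreen of Ser73-phosphorylated biotin-GST-cJun using HepG2 lysate JNK3 activated by IL-1β and TNFα.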

[9] = target: 3',5'-cyclic-AMP phosphodiesterase 4B (Homo sapiens) (UniProt Q07343); test: qHTS Assay for Inhibitors of PDE-IV (AID 607; active = well fitted activation curve with a large enough effect in the main read-out, with a control signal flat, not every such curve was filed as active; also: % of control where 0% means no effect); settings: HEK293 ACTOne CNG channel cells, membrane potential fluorescence; series mostly up to 22.9 µM
Procedure, shortened: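 The readout is membrane depolarisation from a cAMP-sensing CNG channel, detected with a potential dye at ex 535/em 590. Cells were HEK293-derived (endogenous PDE-IV) at 1000 cells/well, titrated up to 22.9 uM final.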

[10] = target: Cytochrome P450 3A4 (Homo sapiens) (UniProt P08684); test: qHTS Assay for Activators of Cytochrome P450 3A4 (AID 885; active = well fitted curve in the direction sought with a large enough effect; an effect the other way counts as inactive or inconclusive; also: nearly all actives have a fitted effect of over 65% in size); settings: recombinant CYP3A4, Luciferin-PPXE luminescence, 60 min; series mostly up to 57.1 µM
Procedure, shortened: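 Activators are scored by enhanced luminescence from CYP3A4 conversion of luciferin-PPXE (25uM, equal to KM) to luciferin, after 60 min at RT with an NADPH-regenerating system.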

[11] = Primary qHTS for small molecule stabilizers of the endoplasmic reticulum resident proteome: Secreted ER Calcium Modulated Protein (SERCaMP) assay (AID 1508630; active = well fitted curve in the direction sought with a large enough effect; an effect the other way counts as inactive or inconclusive; also: % is scaled to controls: 0 for no effect and ±100 for the full control effect); settings: SH-SY5Y GLuc-SERCaMP (Gaussia luciferase released on ER calcium loss) secretion, thapsigargin, luminescence; series mostly up to 38.4 µM
Procedure, shortened: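 The SH-SY5Y reporter protocol was run at 3 concentrations up to 38.3 uM (primary) or 11 concentrations (follow-up): 16 h compound, 100 nM thapsigargin for 4 h, then extracellular luciferase luminescence.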

[12] = target: Cytochrome P450 3A4 (Homo sapiens) (UniProt P08684); test: qHTS Assay for Inhibitors and Substrates of Cytochrome P450 3A4 (AID 884; active = well fitted curve in the direction sought with a large enough effect; an effect the other way counts as inactive or inconclusive; also: potency is read from the fitted curve at half-maximal effect; nearly all actives have a fitted effect of over 50% in size); settings: recombinant CYP3A4, Luciferin-PPXE luminescence; series mostly up to 57.1 µM
Procedure, shortened: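 Luminescent readout of luciferin produced by CYP3A4 (20 nM) dealkylation of Luciferin-PPXE, 25 uM (its KM). NADPH-driven reaction ran 60 min at RT after 10 min compound preincubation; data scaled to 57 uM ketoconazole as 100% inhibition.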

[13] = target: Ubiquitin carboxyl-terminal hydrolase 1 (Homo sapiens) (UniProt O94782); test: Inhibitors of USP1/UAF1: Pilot qHTS (AID 504865; active = well fitted curve in the direction sought with a large enough effect; an effect the other way counts as inactive or inconclusive;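 also: rhodamine fluorescence freed from ubiquitin-rhodamine substrate followed over time; top concentration of the series differs between compounds; % is scaled to controls: 0 for no effect and ±100 for the full control effect; nearly all actives have a fitted effect of over 35% in size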); settings: purified USP1/UAF1, Ub-rhodamine cleavage fluorescence; series mostly up to 54.9 µM
Procedure, shortened: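 1nM USP1/UAF1 + cpd, 15 min RT; start w/ Ub-Rho 150nM final; kinetic FL 480/540 nm, 6 reads q60 s. Buffer 50mM HEPES pH 7.8, 0.5mM EDTA, 1mM TCEP, 0.01% Tween-20, 0.1 mg/ml BSA.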

[14] = target: Cytochrome P450 2C19 (Homo sapiens) (UniProt P33261); test: qHTS Assay for Inhibitors and Substrates of Cytochrome P450 2C19 (AID 899; active = well fitted curve in the direction sought with a large enough effect; an effect the other way counts as inactive or inconclusive; also: potency is read from the fitted curve at half-maximal effect; nearly all actives have a fitted effect of over 60% in size); settings: recombinant CYP2C19, luciferin-H EGE luminescence; series mostly up to 57.1 µM
Procedure, shortened: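 Luminescence readout of luciferin formed from 10uM Luciferin-H EGE (KM level) by 5 nM CYP2C19 in 50mM KPO4. 60 min NADPH-driven reaction at 37C after 10 min compound preincubation; data scaled to 57uM ketoconazole inhibition.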

[15] = qHTS Assay for Identification of Small Molecule Agonists for Hypoxia Response Element Signaling Pathway (AID 914; active = well fitted activation curve with a large enough effect in the signal ratio, with a control signal flat, not every such curve was filed as active; the % refers to the signal ratio; also: % of control where 0% means no effect); settings: ME-180 (cervical carcinoma) HRE-bla reporter, beta-lactamase ratio, CoCl2, 17 h; activation: stronger effect = higher value
Procedure, shortened: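 Compounds in a titration series were added to ME-180 reporter cells alongside an EC50 level of CoCl2. After 17 hours, beta-lactamase activity was read as the 460nm/530nm emission ratio of CCF4, giving AC50 values.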

Sequence of 3',5'-cyclic-AMP phosphodiesterase 4B (Homo sapiens) (Q07343 whole entry, looked up): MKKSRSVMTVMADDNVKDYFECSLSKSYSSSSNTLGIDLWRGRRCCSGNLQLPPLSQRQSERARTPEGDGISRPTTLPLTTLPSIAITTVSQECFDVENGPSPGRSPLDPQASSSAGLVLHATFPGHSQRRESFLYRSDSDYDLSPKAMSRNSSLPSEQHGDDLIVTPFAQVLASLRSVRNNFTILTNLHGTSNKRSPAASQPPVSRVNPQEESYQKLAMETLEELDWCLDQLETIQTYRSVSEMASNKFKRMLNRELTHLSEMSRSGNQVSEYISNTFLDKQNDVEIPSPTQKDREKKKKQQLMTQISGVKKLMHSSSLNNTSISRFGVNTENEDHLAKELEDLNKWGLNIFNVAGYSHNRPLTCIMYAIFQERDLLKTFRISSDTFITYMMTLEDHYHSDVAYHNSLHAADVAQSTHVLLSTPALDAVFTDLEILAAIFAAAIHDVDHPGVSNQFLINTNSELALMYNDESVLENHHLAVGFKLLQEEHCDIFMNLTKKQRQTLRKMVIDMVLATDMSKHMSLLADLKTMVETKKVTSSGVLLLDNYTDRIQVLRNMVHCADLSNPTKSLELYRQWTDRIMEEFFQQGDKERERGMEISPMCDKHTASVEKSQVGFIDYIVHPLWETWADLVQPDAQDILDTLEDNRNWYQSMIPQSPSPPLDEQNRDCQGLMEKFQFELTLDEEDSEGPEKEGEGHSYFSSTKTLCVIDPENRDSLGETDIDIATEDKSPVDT
Sequence of Lysosomal acid glucosylceramidase (Homo sapiens) (P04062 whole entry, looked up): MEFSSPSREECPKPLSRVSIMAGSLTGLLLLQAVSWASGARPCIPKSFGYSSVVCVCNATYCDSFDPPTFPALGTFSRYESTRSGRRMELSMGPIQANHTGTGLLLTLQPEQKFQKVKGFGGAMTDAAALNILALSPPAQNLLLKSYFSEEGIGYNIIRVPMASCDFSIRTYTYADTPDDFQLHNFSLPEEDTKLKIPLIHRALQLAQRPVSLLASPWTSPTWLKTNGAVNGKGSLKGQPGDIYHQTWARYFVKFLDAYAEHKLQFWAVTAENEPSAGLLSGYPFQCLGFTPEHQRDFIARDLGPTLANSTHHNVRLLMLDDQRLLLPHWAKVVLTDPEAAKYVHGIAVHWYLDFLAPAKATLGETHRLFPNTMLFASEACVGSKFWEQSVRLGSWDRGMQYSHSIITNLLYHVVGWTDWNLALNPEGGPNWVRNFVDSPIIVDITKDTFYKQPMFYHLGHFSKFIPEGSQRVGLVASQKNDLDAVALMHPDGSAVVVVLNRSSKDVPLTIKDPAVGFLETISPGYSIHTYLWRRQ
Sequence of Cytochrome P450 3A4 (Homo sapiens) (P08684 whole entry, looked up): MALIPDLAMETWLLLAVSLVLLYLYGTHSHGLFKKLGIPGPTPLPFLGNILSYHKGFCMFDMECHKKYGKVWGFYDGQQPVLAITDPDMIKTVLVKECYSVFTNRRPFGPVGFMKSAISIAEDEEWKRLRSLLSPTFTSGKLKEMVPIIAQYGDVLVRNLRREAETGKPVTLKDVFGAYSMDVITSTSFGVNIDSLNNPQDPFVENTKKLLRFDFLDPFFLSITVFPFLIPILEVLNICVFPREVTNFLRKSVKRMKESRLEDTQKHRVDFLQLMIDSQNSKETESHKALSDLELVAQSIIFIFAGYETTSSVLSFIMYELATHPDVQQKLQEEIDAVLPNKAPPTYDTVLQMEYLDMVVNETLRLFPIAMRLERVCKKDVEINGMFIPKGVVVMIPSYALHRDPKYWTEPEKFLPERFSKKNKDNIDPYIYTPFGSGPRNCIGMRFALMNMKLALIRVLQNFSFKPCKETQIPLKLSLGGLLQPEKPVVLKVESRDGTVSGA
Sequence of Cytochrome P450 1A2 (Homo sapiens) (P05177 whole entry, looked up): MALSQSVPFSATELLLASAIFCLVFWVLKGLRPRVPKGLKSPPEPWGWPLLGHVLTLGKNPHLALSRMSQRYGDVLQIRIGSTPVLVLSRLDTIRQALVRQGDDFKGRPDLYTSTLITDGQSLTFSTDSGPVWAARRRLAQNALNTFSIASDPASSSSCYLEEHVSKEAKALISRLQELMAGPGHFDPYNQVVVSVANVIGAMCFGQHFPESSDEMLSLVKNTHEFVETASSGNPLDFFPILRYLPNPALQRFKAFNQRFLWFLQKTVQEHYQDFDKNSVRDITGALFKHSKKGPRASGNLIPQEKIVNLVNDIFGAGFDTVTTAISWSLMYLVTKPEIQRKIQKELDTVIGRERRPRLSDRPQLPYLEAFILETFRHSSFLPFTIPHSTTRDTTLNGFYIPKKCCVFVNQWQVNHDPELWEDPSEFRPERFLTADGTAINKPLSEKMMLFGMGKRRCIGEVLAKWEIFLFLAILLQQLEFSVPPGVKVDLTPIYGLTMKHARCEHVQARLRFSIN
Sequence of Glucocorticoid receptor (Homo sapiens) (P04150 whole entry, looked up, the tested form may be a part): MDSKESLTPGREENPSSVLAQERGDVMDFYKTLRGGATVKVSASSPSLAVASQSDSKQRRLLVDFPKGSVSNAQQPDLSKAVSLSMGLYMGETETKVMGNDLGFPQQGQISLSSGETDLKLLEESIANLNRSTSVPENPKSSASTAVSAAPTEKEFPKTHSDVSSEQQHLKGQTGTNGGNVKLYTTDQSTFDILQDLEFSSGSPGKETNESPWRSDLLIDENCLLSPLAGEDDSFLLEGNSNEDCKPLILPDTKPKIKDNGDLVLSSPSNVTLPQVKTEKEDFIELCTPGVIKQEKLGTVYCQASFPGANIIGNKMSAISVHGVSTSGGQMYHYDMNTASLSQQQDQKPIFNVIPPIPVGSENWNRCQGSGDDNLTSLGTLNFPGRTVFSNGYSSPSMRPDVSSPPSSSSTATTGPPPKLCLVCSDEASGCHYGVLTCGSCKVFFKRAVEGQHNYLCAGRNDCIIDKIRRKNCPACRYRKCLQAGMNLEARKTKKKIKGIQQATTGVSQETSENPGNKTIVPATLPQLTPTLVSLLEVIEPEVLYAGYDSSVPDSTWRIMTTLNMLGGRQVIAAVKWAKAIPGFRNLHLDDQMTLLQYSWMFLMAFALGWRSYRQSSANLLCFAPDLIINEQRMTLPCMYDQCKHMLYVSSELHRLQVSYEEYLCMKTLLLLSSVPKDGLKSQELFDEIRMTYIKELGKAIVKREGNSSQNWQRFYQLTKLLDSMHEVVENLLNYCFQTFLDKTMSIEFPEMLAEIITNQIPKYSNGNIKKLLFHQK
Sequence of Cytochrome P450 2C19 (Homo sapiens) (P33261 whole entry, looked up): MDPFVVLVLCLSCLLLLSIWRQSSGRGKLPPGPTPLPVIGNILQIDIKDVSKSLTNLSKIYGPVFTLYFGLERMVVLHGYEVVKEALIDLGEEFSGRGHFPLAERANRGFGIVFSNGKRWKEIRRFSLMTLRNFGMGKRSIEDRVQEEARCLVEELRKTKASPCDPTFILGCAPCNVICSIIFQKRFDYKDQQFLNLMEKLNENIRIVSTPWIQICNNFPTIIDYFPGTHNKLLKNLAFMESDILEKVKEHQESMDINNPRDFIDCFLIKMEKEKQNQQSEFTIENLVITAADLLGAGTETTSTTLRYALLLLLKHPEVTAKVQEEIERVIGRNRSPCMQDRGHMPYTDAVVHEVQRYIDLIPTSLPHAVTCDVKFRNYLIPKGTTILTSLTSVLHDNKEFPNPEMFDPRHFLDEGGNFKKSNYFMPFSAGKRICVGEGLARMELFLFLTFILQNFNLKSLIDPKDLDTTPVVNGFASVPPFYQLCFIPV
Sequence of Ubiquitin carboxyl-terminal hydrolase 1 (Homo sapiens) (O94782 whole entry, looked up): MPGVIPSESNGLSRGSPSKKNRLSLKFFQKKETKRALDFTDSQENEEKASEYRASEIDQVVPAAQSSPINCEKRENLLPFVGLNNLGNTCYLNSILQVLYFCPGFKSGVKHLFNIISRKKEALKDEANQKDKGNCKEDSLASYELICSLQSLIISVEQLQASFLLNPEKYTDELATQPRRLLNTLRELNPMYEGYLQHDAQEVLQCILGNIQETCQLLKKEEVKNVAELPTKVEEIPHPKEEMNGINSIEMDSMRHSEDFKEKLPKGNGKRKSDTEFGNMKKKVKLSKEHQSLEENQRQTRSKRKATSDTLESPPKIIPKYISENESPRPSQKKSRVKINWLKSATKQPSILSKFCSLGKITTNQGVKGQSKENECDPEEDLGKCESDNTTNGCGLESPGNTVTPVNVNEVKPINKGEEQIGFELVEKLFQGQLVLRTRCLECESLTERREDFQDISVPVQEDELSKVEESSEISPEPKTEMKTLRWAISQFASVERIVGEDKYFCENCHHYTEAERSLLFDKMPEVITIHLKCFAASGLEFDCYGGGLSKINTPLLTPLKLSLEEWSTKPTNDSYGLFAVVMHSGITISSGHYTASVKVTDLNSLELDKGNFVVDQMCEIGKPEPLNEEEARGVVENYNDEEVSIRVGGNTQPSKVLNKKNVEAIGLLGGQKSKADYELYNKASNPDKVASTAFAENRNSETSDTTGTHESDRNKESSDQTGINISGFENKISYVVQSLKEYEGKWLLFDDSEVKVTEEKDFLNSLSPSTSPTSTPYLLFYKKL

| SMILES | Potency [1] | activity change, negative = inhibition [2] [%] | Potency [3] | activity change, negative = inhibition [4] [%] | activity, negative = inhibition [5] [%] | Potency [6] [µM] | Potency [7] [µM] | Potency [8] | Potency [9] | Potency [10] | outcome [11] | Potency [12] | Potency [13] | Potency [14] | activation [15] [%] |
| --- | --- | --- | --- | --- | --- | --- | --- | --- | --- | --- | --- | --- | --- | --- | --- |
| Cc1nc2cnc(Oc3ccccc3)nc2n(CCC#N)c1=O | > 11.4 µM | -21.9 | 20 µM (active) | -8.6 | -6.56 | > 9.22 | > 46 | inactive | inactive | inactive | inactive | – | – | – | – |
| c1ccc2c(NC3CC3)nc(-c3ccoc3)nc2c1 | 3.8 µM (active) | 14.4 | 0.316 µM (active) | -16.4 | -5.96 | > 46 | > 46 | inactive | – | inactive | inactive | 3.98 µM (active) | inactive | – | – |
| COc1ccc(-n2c(=O)c(C)nc3cnc(N(C)C)nc32)cc1 | > 11.4 µM | -8.91 | 6.31 µM (active) | 5.39 | -5.54 | > 9.22 | > 46 | inactive | inactive | inactive | inactive | – | – | – | – |
| COc1ncc2ncc(=O)n(Cc3ccc(F)cc3)c2n1 | > 11.4 µM | -11.8 | 12.6 µM (active) | -5.96 | -7.56 | > 9.22 | > 46 | inactive | inactive | inactive | inactive | – | – | 7.94 µM (active) | – |
| O=C(c1cnccn1)N1CCC2(CC1)CN(Cc1nccs1)C2 | > 11.4 µM | -5.34 | inactive | -5.05 | -2.27 | – | > 46 | inactive | inactive | – | inactive | – | – | – | – |
| COc1ccc(-n2c(=O)c(CCc3ccccc3)nc3cnc(N(C)C)nc32)cc1 | > 11.4 µM | 0.546 | 3.16 µM (active) | -2.06 | 0.00123 | > 9.22 | > 46 | inactive | inactive | inactive | inactive | – | – | – | 10.3 |
| COc1cccc(Cn2c(=O)c(-c3ccccc3)nc3cnc(N(C)C)nc32)c1 | > 11.4 µM | 8.64 | 10 µM (active) | -16.4 | 11.4 | > 9.22 | > 46 | – | – | inactive | inactive | 6.31 µM (active) | – | – | – |

Reference: PubChem BioAssay (NCATS)
